Compound activity (PubChem BioAssay)
Sampled rows, rich in hits. Any-hit rate of the full collection: about 1.9%.
INS-1E GSIS act = GLuc luminescence reporter in INS-1E cells, primary screen for activators of glucose-dependent secretion of insulin. INS-1E GLuc reporter insulin secretion, 2-3 h. actives 0.61% (n = 370,000). activation, % at 16.6 µM. AID 743287;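 active means lowest replicate activation of at least 40%, so every replicate reaches that level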;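 further: 0% = median of neutral control wells and 100% = median of IBMX positive control wells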
Neddyl block = inhibitors of human cullin neddylation; TR-FRET cullin neddylation, biochemical; inhibition, % at 25 µM; actives 0.58% (n = 360,000); in the data active means inhibition above about 36%
dFosB act-1 = activators of mouse delta FosB homodimer; purified delta FosB, TAMRA-CDK5 oligo fluorescence polarization; percent of positive-control signal above neutral wells; activation, % at 25 µM; actives 0.99% (n = 340,000); AID 493131;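 active means mean activation above about 17%, with every replicate also reaching it, limit read from the data, passing the limit was not always enough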
Target sequence (P13346 whole entry, looked up): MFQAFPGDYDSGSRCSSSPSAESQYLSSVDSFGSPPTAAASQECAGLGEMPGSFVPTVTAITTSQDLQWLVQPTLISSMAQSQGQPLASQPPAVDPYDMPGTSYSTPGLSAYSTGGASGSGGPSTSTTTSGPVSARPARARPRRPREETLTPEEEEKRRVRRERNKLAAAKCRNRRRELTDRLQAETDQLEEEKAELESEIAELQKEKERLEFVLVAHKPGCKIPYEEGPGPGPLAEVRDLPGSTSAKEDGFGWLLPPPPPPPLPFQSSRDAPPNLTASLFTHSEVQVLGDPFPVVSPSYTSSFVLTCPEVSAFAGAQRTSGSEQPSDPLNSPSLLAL
Bfl-1 A1 inh = inhibitors of the anti-apoptotic protein A1, read as caspase activation; caspase activation, % (no concentration beside the values); AID 2462; MEF A1-2A-BIM cells, Caspase-Glo 3/7 luminescence, 3 h; percent of clofoctol response, vehicle zero; actives 0.066% (n = 330,000);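 active means over half of replicate activation scores above 10%, or exactly half above 10 with the replicate mean above 10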
Vif inh = blocks HIV Vif function; AID 602346; actives 0.35% (n = 340,000); HEK293T cells, Vif self-association by quenched fluorescence, imaging, 24 h; inhibition, % at 7.49 µM; in the data active means inhibition above about 50%, passing the limit was not always enough
dFosB act-2 = enhances mouse delta FosB homodimer binding to DNA; activation, % at 24.9 µM; shares compounds with dFosB act-1; purified delta FosB, TAMRA-CDK5 oligo fluorescence polarization; normalised: neutral wells 0, positive control 100; 2,400 tested, under 10 active;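 active means highest replicate activation at or above 34% and every replicate reaching that threshold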;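 further: higher polarization means more probe DNA bound by delta FosB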
An asterisk follows results filed as active; nt = not tested or not shown.

SMILES	INS-1E GSIS act	Neddyl block	dFosB act-1	Bfl-1 A1 inh	Vif inh	dFosB act-2
COC(=O)c1ccc(NC(=O)CSc2nc3[nH]ncc3c(=O)[nH]2)cc1	4.5	7.0	5.3	-0.1	4.5	nt
CCOC(=O)c1cnc2c(cnn2C)c1NCc1ccc(OC)cc1	14.5	-61.4	29.4*	0.9	-8.3	4.3
Cn1c(N)c(C(=O)CSc2nn(-c3ccc(F)cc3)c(=S)s2)c(=O)n(C)c1=O	8.6	-14.7	52.1*	-0.4	-3.8	0.3
CCCNC(=O)C[C@H]1CC[C@@H]2[C@H](COC[C@H](O)CN2C(=O)c2cccnc2)O1	-2.9	nt	nt	nt	nt	nt
O=C(Cc1ccccn1)N[C@@H]1CC[C@@H](CC(=O)N2CCCCC2)O[C@H]1CO	3.1	nt	nt	nt	nt	nt
O=S(=O)(N[C@H]1CC[C@@H](CCn2cc(-c3ccccn3)nn2)O[C@H]1CO)c1cccc(F)c1	7.1	nt	nt	nt	nt	nt
O=C(Nc1ccccc1)c1cnc(-c2ccccc2)nc1-c1ccccc1	nt	-13.9	47.9*	-0.9	-20.2	3.1
O=C1c2cccc3cc([N+](=O)[O-])cc(c23)C(=O)N1CCN1CCCC1	3.3	-32.3	58.4*	nt	-0.2	nt
CCNC(=O)[C@H]1[C@H](CO)[C@H]2Cn3c(ccc(-c4ccccc4F)c3=O)[C@@H]1N2S(C)(=O)=O	2.3	nt	nt	nt	nt	nt
Cc1noc(C(=O)Nc2ccc(Cl)cc2)c1Cl	nt	nt	nt	0.1	nt	nt
COc1ccc(NC(=O)COC(=O)c2ccc(-n3cnnn3)cc2)cc1Cl	19.1	-17.7	34.7*	0.6	3.3	-15.4
COc1ccc(N(C(=O)c2snc(C(N)=O)c2N)C(C(=O)NC2CCCCC2)c2ccc(F)cc2)c(OC)c1 (stereo not drawn)	19.2	nt	40.4*	0.4	9.7	-0.2
C[C@@H]1CCCCO[C@@H](CN(C)S(=O)(=O)c2cn(C)cn2)[C@H](C)CN([C@H](C)CO)C(=O)c2cc(NS(=O)(=O)c3cccs3)ccc2O1	10.7	nt	nt	nt	nt	nt
CCOC(CNc1ncnc2sc(-c3ccccc3)cc12)OCC	0.2	28.1	-2.3	-0.2	-4.0	nt
CCOc1ccc(-n2c([S-])c(C(=O)Nc3ccc(S(=O)(=O)N4CCOCC4)cc3)[n+]3cc(C(N)=O)ccc23)cc1	-2.1	-318.4	20.0*	-0.2	-18.2	1.6
CC(=O)Nc1ccc(Sc2ncccc2C(=O)Nc2ccc(OC(F)(F)F)cc2)cn1	11.8	5.4	51.3*	0.3	2.1	3.7
Cc1ccc(C(=O)Nc2ccc3c(c2)C(=O)NC3=O)cc1	3.7	nt	35.4*	0.1	23.1	5.1
CCCC#Cc1cnc2c(c1)C(=O)N([C@@H](C)CO)C[C@@H](C)[C@@H](CN(C)C(=O)Nc1cccc(F)c1)O2	-18.6	nt	nt	nt	nt	nt
Cc1ccc(NC(=O)C2CC(=O)Nc3nc4ccccc4n32)c(C)c1 (stereo not drawn)	1.9	-2.7	47.4*	0.1	10.2	5.9
Cc1cc2oc(C(=O)Nc3nonc3C)c(C)c2cc1Cl	-1.3	-9.8	46.2*	-0.1	-1.3	2.5
COc1cccc(NC(=O)N[C@@H]2C=C[C@H](CC(=O)N3CCOCC3)O[C@@H]2CO)c1	5.1	nt	nt	nt	nt	nt
CCOc1ccc2nc(NC(=O)c3ccc(OC)c(S(=O)(=O)N4CCOCC4)c3)sc2c1	nt	nt	26.5*	2.0	-6.2	5.3
Cc1cccc(CC2S/C(=N/N=C/c3ccco3)NC2=O)c1 (stereo not drawn)	-0.7	0.2	24.7*	-0.8	3.6	-1.6
O=c1oc(-c2ccccc2)cc(Cl)c1Cl	12.0	11.8	4.2	0.1	8.1	nt
Cc1noc(C(=O)Nc2ccc(F)c(Cl)c2)c1Cl	-5.7	17.8	24.0*	-3.5	10.6	3.8
SMILES	INS-1E GSIS act	Neddyl block	dFosB act-1	Bfl-1 A1 inh	Vif inh	dFosB act-2
COCC(=O)N1[C@H](C(=O)NCc2ccccc2Cl)[C@@H](CO)[C@@H]2Cn3c(cccc3=O)[C@@H]21	3.6	nt	nt	nt	nt	nt
O=C(Nc1nccs1)c1cc(-c2ccccn2)nc2c(Cl)cccc12	10.1	15.8	38.8*	2.9	0.2	4.1
O=C(Nc1cnccn1)Nc1cccc(Cl)c1Cl	5.1	7.6	6.8	-0.3	-1.1	nt
COc1ccc(Cl)cc1NC(=O)c1nnn(CC(=O)Nc2cc(C)cc(C)c2)c1N	-2.3	26.9	102.8*	2.0	4.2	1.5
Cc1nonc1NC(=O)c1oc2ccc(F)cc2c1C	28.0	1.9	28.9*	0.1	-15.2	1.8
O=S(=O)(Cc1ccccc1)c1ccccc1-c1nnc(-c2ccccc2)o1	nt	9.2	31.7*	-0.1	-1.0	6.2
Cc1csc(Nc2nc(N)c(C(=O)Nc3cc(Cl)ccc3F)o2)n1	-5.0	7.1	19.8*	-0.4	2.1	2.3
COC(=O)Cn1c(=NC(=O)CSCC(=O)NC2CCCCC2)sc2cc(OC)ccc21	nt	-247.4	29.4*	0.0	nt	-1.4
CCN(CC)CCCNC(=O)c1ccc2c3n(nc2c1)-c1ccc(Cl)cc1CO3	-7.6	8.6	33.6*	-2.0	-2.1	-2.5
CCCCC(=O)Nc1cc(-c2nc3ncccc3o2)ccc1C	19.5	22.1	-5.5	0.1	-7.0	nt
O=C(/C=C/c1cccs1)Nc1cccc(NC(=O)/C=C/c2cccs2)n1	nt	18.6	21.2*	-0.4	-4.4	-5.6
COc1cccc(S(=O)(=O)Nc2ccc3c(c2)[C@@H]2C[C@H](CC(=O)NCc4ccc(Cl)cc4)O[C@@H](CO)[C@@H]2O3)c1	-32.5	nt	nt	nt	nt	nt
COc1cc(/C=C(\C#N)c2nc3ccccc3[nH]2)ccc1OC(=O)c1ccco1	nt	-85.9	26.6*	-9.2	-0.9	3.9
CC(=O)N(C)C[C@H]1Oc2ncc(C#C[C@@H](C)O)cc2C(=O)N([C@H](C)CO)C[C@H]1C	2.5	nt	nt	nt	nt	nt
C[C@H]1CN([C@@H](C)CO)C(=O)c2cc(NC(=O)Nc3ccc(F)cc3)ccc2O[C@H]1CN(C)S(=O)(=O)c1ccc(F)cc1	-14.0	nt	nt	nt	nt	nt
COc1ccc(N2CCc3c(C)nc4c(OC)cc(OC)cc4c32)cc1	2.8	16.9	38.3*	-0.7	-12.5	1.0
Cn1c(=O)cc(OCCCC(=O)Nc2ccc3c(c2)OCCO3)c2ccccc21	nt	4.4	43.8*	1.0	1.6	2.1
O=C(C[C@@H]1CC[C@@H](NC(=O)Cc2ccccn2)[C@@H](CO)O1)NCCc1ccncc1	12.6	nt	nt	nt	nt	nt
CS(=O)(=O)N(Cc1ccc(Cl)cc1)c1ccc(C(=O)NCc2ccccn2)cc1	-9.5	-5.5	-9.0	0.8	-0.3	nt
